Measured values as given in ChEMBL document CHEMBL3988442, “University of Dundee, Small-Polar-MMV Screening Library” (2021).
For some assays here: Potency and affinity values are given separately.

Columns and labels:
Design in all cases: scale not given: direction of the effect not stated beside the values
[1] = target: Protein translocase subunit SecA (Escherichia coli (strain K12)) (UniProt P10408); assay: Assay to Identify E. coli SecA ATPase Inhibitors; type: functional; details: 30 µM
[2] = target: T1, Ubiquitin-activating enzyme e1, putative (Leishmania donovani (strain BPK282A1)) (UniProt E9BSI1); assay: Leishmania donovani Ubiquitin Activating Enzyme (LdE1); type: functional; details: 30 µM
T1 sequence (whole entry): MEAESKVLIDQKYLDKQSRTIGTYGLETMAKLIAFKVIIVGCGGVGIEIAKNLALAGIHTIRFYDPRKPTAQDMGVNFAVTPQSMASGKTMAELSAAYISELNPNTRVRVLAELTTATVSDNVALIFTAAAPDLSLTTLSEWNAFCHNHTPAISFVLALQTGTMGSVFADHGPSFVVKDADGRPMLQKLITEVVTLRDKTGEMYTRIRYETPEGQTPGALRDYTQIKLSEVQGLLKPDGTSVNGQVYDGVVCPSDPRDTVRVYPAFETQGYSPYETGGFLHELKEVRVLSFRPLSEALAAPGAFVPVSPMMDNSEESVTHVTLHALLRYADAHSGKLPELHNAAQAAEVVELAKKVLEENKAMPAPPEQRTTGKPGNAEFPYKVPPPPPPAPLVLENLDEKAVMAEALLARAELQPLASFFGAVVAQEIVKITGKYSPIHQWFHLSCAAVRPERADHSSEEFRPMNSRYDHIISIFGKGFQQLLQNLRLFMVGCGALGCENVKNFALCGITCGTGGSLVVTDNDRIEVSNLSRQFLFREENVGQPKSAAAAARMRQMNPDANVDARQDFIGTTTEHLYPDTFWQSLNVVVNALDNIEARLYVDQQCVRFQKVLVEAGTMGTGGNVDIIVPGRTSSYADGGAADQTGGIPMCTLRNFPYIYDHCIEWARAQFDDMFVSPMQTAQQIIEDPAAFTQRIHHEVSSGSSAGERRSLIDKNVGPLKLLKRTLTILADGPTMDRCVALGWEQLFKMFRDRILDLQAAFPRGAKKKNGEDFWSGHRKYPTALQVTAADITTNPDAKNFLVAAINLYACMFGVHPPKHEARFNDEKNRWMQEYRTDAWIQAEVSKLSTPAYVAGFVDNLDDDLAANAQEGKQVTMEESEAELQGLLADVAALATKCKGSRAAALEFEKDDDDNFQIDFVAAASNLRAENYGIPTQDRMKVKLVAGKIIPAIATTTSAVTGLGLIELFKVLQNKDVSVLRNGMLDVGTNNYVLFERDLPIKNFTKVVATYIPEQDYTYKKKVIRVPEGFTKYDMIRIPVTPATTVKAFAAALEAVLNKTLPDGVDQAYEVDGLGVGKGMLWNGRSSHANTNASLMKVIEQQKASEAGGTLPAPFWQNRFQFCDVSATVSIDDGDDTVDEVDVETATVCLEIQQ

[3] = target: AMP-activated protein kinase, AMPK (Homo sapiens) (UniProt P54646+O43741+P54619+Q9UGJ0+Q9Y478+Q13131+Q9UGI9); assay: AMP-dependent Kinase enzyme assay. An in vitro enzyme assay that detects ADP turnover that is directly proportional to AMPK activity. This uses naive AMPK that is activated during the assay with MK-8722; type: functional; details: 30 µM
[4] = target: Sialic acid-binding Ig-like lectin 9 (Homo sapiens) (UniProt Q9Y336); assay: Hs-Siglec9 ALPHAscreen SOP 20170721; details: 10 µM
Trypanosoma cruzi = assay: Trypanosoma cruzi phosphomannomutase and mannose-1-phosphate guanylyltransferase assay; type: functional; details: 10 µM
[5] = target: T2, Arginase-2, mitochondrial (Homo sapiens) (UniProt P78540); assay: in vitro enzyme assay to detect the production of urea directly proportional to the activity of Arginase II; type: functional; details: 33.3 µM; also: in the data most compounds retested in dose-response had high values
T2 sequence (whole entry): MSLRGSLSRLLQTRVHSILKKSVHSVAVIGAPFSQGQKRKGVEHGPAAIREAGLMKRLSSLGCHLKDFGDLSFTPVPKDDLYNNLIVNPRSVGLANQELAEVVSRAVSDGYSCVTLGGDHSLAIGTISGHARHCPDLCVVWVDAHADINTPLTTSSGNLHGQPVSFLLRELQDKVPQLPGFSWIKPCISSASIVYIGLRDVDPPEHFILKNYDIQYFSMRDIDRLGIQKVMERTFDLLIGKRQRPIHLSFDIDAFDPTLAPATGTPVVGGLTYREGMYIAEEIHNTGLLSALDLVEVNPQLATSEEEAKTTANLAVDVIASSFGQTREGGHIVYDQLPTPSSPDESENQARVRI

[6] = target: T3, Proteasome subunit beta (Trypanosoma cruzi) (UniProt O96673); assay: Trypanosoma cruzi proteasome chymotrypsin-like activity (TcProtChymo) assay.; also: in the data most compounds retested in dose-response had high values; type: functional; details: 9.37 µM
T3 sequence (whole entry): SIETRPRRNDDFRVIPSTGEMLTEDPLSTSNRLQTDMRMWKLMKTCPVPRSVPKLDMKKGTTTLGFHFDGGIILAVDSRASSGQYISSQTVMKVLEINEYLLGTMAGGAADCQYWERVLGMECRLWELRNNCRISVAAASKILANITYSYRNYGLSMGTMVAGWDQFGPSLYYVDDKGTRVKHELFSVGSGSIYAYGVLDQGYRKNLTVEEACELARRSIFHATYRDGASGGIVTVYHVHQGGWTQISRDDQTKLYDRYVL

Homo sapiens = organism: Homo sapiens; assay: To identify inhibition of the IFN signalling (Jak-Stat) pathway via expression of an eGFP reporter gene under the control of an IFN-stimulated response element (ISRE) containing MxA promoter.; type: functional; details: 30 µM
[7] = target: T4, Tyrosyl-tRNA synthetase, putative (Trypanosoma cruzi (strain CL Brener)) (UniProt Q4DSP6); assay: Trypanosoma cruzi tyrosyl tRNA synthetase (TcYRS) _High Tyrosine SOP; type: functional; details: 30 µM; also: in the data most compounds retested in dose-response had high values
T4 sequence (whole entry): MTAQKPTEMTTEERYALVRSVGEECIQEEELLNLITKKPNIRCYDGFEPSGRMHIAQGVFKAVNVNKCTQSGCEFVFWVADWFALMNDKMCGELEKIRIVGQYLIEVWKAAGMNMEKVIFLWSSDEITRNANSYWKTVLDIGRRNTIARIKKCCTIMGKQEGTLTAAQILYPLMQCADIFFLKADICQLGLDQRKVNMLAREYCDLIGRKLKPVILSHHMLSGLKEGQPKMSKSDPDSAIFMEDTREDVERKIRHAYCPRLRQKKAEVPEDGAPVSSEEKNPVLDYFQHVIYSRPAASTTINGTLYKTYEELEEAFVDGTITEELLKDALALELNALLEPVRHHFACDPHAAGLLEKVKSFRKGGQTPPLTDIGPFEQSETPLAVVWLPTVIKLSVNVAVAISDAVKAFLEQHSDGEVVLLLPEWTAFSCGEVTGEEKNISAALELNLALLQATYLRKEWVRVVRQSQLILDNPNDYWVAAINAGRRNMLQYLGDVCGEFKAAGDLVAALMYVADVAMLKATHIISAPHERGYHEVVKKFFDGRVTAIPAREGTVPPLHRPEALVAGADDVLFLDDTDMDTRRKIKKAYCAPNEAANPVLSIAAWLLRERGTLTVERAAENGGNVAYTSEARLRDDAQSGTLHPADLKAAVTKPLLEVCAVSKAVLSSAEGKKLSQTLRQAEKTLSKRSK

[8] = target: T4, Tyrosyl-tRNA synthetase, putative (Trypanosoma cruzi (strain CL Brener)); assay: Trypanosoma cruzi tyrosyl tRNA synthetase (TcYRS) SOP; type: functional; details: 30 µM
[9] = target: Chromo domain-containing protein 1 (Saccharomyces cerevisiae (strain ATCC 204508 / S288c) (Baker's yeast)) (UniProt P32657); assay: ScCHD-1 Enzyme Inhibition Assay; type: functional; details: 30 µM; also: in the data most compounds retested in dose-response had high values
Sequence of Chromo domain-containing protein 1 (Saccharomyces cerevisiae (strain ATCC 204508 / S288c) (Baker's yeast)) (P32657 whole entry, the tested form may be a part): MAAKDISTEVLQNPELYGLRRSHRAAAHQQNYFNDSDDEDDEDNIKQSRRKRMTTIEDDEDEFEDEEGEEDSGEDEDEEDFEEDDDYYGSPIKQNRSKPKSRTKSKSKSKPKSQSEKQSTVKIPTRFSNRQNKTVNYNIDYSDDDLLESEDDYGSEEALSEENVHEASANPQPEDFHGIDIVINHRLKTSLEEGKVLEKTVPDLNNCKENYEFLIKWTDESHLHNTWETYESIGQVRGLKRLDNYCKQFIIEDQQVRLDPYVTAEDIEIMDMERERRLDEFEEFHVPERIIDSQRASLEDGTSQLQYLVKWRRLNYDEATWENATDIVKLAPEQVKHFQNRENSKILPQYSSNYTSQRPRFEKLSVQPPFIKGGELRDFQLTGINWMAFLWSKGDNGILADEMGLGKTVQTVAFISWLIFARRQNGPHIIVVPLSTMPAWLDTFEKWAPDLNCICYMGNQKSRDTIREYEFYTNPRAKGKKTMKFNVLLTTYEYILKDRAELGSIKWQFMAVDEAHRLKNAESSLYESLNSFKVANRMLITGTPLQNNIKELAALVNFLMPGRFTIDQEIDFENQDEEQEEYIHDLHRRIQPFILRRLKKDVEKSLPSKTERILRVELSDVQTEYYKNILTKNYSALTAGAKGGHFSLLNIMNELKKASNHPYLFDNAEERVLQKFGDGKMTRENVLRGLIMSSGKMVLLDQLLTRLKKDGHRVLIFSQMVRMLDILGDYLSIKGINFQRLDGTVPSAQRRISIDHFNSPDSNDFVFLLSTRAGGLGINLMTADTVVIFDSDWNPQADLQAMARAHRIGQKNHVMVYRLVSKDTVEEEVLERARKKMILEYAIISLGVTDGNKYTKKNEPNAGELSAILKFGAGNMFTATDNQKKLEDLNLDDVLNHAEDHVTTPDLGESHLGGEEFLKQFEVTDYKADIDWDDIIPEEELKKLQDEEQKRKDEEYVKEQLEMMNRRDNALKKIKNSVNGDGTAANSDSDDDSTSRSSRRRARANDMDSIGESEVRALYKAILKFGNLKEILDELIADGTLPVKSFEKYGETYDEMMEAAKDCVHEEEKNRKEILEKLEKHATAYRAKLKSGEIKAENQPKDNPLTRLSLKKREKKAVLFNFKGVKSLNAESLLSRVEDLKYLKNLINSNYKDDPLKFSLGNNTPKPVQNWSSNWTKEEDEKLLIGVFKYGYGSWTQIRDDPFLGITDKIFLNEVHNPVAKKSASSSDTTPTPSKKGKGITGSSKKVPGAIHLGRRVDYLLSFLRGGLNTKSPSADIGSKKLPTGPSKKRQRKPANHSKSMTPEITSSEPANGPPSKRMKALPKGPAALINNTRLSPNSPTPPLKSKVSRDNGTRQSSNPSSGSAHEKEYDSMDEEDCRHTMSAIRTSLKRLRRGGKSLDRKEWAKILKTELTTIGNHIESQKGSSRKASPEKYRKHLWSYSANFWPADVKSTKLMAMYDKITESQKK

Sequence of Sialic acid-binding Ig-like lectin 9 (Homo sapiens) (Q9Y336 whole entry): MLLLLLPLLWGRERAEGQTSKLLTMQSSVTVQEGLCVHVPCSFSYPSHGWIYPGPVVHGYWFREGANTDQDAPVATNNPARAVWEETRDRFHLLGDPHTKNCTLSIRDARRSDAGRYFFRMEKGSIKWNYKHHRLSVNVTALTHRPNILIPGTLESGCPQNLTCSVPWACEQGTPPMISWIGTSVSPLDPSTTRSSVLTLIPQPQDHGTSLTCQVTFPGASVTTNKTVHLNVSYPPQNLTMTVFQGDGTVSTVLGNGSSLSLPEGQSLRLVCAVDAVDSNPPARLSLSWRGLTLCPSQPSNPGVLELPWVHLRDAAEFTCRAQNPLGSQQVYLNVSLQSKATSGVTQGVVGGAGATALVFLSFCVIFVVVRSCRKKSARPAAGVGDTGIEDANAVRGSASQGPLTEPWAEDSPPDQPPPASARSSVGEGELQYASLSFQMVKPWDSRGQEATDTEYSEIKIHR
Sequence of Protein translocase subunit SecA (Escherichia coli (strain K12)) (P10408 whole entry): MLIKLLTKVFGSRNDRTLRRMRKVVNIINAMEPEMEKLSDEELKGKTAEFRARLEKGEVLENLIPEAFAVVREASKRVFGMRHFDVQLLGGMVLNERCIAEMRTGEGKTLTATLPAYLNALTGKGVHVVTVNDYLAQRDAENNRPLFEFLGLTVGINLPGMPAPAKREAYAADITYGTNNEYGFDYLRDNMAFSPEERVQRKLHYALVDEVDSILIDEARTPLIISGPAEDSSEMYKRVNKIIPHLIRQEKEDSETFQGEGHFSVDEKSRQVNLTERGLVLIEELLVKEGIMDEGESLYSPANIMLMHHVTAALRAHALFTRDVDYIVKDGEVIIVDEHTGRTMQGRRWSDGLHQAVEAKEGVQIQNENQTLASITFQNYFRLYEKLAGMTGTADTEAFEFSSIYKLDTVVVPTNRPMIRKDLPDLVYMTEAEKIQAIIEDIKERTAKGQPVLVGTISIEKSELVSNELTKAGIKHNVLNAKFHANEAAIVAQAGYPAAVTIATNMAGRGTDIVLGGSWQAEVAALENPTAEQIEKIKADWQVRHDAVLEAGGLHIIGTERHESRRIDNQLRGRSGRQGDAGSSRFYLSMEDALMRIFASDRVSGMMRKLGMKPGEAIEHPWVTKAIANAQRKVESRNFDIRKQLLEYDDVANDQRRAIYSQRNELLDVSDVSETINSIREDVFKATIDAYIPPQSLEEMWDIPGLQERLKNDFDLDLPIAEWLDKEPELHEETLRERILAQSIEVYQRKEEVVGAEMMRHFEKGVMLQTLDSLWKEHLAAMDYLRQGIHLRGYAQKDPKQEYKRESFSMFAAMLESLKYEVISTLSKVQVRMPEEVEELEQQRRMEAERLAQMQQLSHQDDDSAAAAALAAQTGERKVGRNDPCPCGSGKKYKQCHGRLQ

| Compound | Percent Effect [1] [%] | Percent Effect [2] [%] | Percent Effect [3] [%] | Percent Effect [4] [%] | Percent Effect (Trypanosoma cruzi) [%] | Percent Effect [5] [%] | Percent Effect [6] [%] | Percent Effect (Homo sapiens) [%] | Percent Effect [7] [%] | Percent Effect [8] [%] | Percent Effect [9] [%] |
| --- | --- | --- | --- | --- | --- | --- | --- | --- | --- | --- | --- |
| CCc1nc(CN2CCCN(c3nc4ccccc4o3)CC2)no1 | 7.05 | 13 | -1.96 | 2.65 | -9.14 | -13.8 | 12.2 | 23.6 | 4.3 | 8.64 | -0.262 |
| O=C(CSc1ccccc1Cl)NS(=O)(=O)c1ccc2c(c1)OCCO2 | -4.83 | -21.1 | 27.8 | 4.23 | 1.69 | -1.15 | 9.69 | 4.4 | -15.2 | -12.2 | -10.3 |
| Cc1ccc(-c2nc(CNC3CCc4ncnn4C3)co2)c(C)c1 (stereo not given) | -7.34 | -41.6 | -3.33 | 17.9 | 6.18 | 0 | 7.09 | 9.71 | 10.7 | 19.5 | 80.3 |
| CNC(=O)c1cnc(/C=C/c2cc(OC)c(OC)c(OC)c2)s1 | -3.62 | 16.2 | -4.03 | 8.07 | 1.56 | 21.2 | 16 | 40.4 | 9.9 | 18.3 | -13 |
| CNS(=O)(=O)c1cccc(CNC(=O)c2c(C)oc(C)c2C)c1 | -3.91 | 19 | 6.49 | -6.49 | 3.79 | -1.07 | 18.4 | 7.61 | 2.08 | 15.2 | 53.2 |
| CNC(=O)CCNC(=O)c1cccc(Cn2nc(C)cc2C)c1 | -1.98 | 4.17 | 1.31 | 2.11 | 5.15 | -3.09 | 10.7 | 15.9 | 6.32 | 7.69 | -5.17 |
| Cc1cnn(CC2CCCN2C(=O)c2ccc3cc[nH]c3c2)c1 (stereo not given) | -1.42 | 1.27 | 3.59 | 1.53 | -1.33 | 1.5 | 2.4 | 13.8 | 0 | 5.06 | -8.72 |
| CCc1noc(C(C)N2CCN(c3ccc(C#N)cn3)CC2)n1 (stereo not given) | -5.24 | 10.5 | 4.88 | -4.78 | -4.58 | -1.18 | 14.9 | 17.9 | 4.25 | 5.2 | -5.13 |
| CCOC(CC)C(=O)NCCC(=O)N1CCN(c2ncccn2)CC1 (stereo not given) | -2.66 | 2.63 | 4.87 | 5.24 | 5.94 | 0 | 7.19 | 0.555 | 3.19 | 5.2 | 1.78 |
| Cc1nnc(NC(=O)NCc2cc(F)cc(F)c2)s1 | -1.16 | 21.1 | -3.09 | -15.6 | -9.43 | 5.75 | 10.7 | 13.5 | 4.43 | 13.6 | -3.4 |
